The source of these data is PubChem BioAssay (Tox21).

Inconclusive results are not listed. Calls of active or inactive are those of the source. Unless noted, calls come from the whole dose curve; as a rule, active = well fitted curve in the direction sought with a large enough effect in the repeat runs; inconclusive = weak or mixed curves; inactive = no such curve, though single readings can be large; an effect the other way counts as inactive or inconclusive.

Test [1] is described as follows: qHTS assay to identify small molecule agonists of the NFkB signaling pathway (AID 1159509; active = well fitted curve in the direction sought with a large enough effect in the signal ratio in the repeat runs, not every such curve was filed as active; the % refers to the signal ratio). The note with it: NFkB-bla ME-180 cells, beta-lactamase FRET ratio, 5 h; series mostly up to 61 µM. Put shortly:
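Agonist activity was read as beta-lactamase-driven FRET change (460 and 530 nm emission, 405 nm excitation) following 1.5 hr substrate loading at room temperature. Beforehand, ME-180 NFkB-bla reporter cells were treated with compounds for 5 hr at 37 C.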
A general note: In qHTS, concentration-response curves come from the screen itself.

A short description of test [2]: qHTS assay to identify small molecule agonists of the endoplasmic reticulum stress response signaling pathway (AID 1159516; active = well fitted activation curve with a large enough effect in the signal ratio in the repeat runs, not every such curve was filed as active; the % refers to the signal ratio). The conditions noted are these: ESRE-bla HeLa, ER stress beta-lactamase reporter, 5 h; series mostly up to 61 µM. Put shortly:
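Fluorescence at 460 and 530 nm (405 nm excitation) reports beta-lactamase from an ER stress response element in HeLa cells treated 5 hr at 37 C.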

A short description of test [3]: qHTS assay to identify small molecule agonists of the endoplasmic reticulum stress response signaling pathway - cell viability counter screen (AID 1159517; calls by dose curve; note: nearly all actives have a fitted effect of over 50% in size). The note with it: ESRE-bla HeLa viability, CellTiter-Glo luminescence, 5 h; series mostly up to 61 µM. Put shortly: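 Cpd-treated ESRE-bla HeLa (5 hr, 37 C) → LiveBLAzer 2 hr RT → CellTiter-Glo 30 min RT → luminescence.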

A short description of test [4]: qHTS assay to identify small molecule antagonists of the retinoid-related orphan receptor gamma (ROR-gamma) signaling pathway - cell viability counter screen (AID 1159520). Note: nearly all actives have a fitted effect of over 50% in size. The note with it: Tet-on RORgamma CHO cells viability, ATP luminescence, 16 h; series mostly up to 92.4 µM. Put shortly: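 Tet-on ROR gamma CHO cells (1,000/well) were plated 4 hr, given compounds in DMSO for 2 hr at 37 C, then induced with 1 uM final doxycycline for 16 hr. Viability was read as ATP by CellTiter-Glo luminescence after 30 min.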

Test [5] addresses Nuclear receptor ROR-gamma (Homo sapiens) (UniProt P51449). As to the kind of experiment: qHTS assay to identify small molecule antagonists of the retinoid-related orphan receptor gamma (ROR-gamma) signaling pathway (AID 1159521; note: nearly all actives have a fitted effect of over 50% in size; note: potency is the fitted concentration of half-maximal effect). The note with it: Tet-on RORgamma CHO cells, RORE-luciferase, 16 h; series mostly up to 92.4 µM. Put shortly:
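Tet-on ROR-gamma CHO cells with ROR response element-luciferase reporter; compounds added 2 hr before 1 uM doxycycline induction, then 16 hr at 37 C. Antagonism scored as decreased ONE-Glo luminescence.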

Test [6] is described as follows: qHTS assay to identify small molecule agonists of the AP-1 signaling pathway - cell viability counter screen (AID 1159525; calls by dose curve; note: nearly all actives have a fitted effect of over 55% in size). The conditions noted are these: ME-180 AP-1-bla cells viability, ATP luminescence, 5 h; series mostly up to 76.8 µM. Put shortly: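 Each titration point was normalised to DMSO and tetra n-octyl ammonium bromide controls. The read was Cell Titer Glo luminescence after 30 min at RT, following 5 h compound exposure of ME-180 AP-1-bla cells at 37 °C.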

A short description of test [7]: qHTS assay to identify small molecule agonists of the AP-1 signaling pathway (AID 1159526; calls by dose curve). The conditions noted are these: ME-180 (cervical carcinoma) AP-1-bla reporter, beta-lactamase FRET ratio, 5 h; series mostly up to 76.8 µM.
For test [8], the target named is Retinoic acid receptor RXR-alpha (Homo sapiens) (UniProt P19793). Briefly: qHTS assay to identify small molecule agonists of the RXR signaling pathway (AID 1159527; calls by dose curve; note: nearly all actives have a fitted effect of over 35% in size). The note with it: HEK293T RXRa-UAS-bla, beta-lactamase ratio, 16 h; series mostly up to 76.8 µM. An outline of the steps:
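GeneBLAzer RXR-alpha-UAS-bla HEK 293T cells in 2% charcoal-stripped FBS medium were exposed to compounds for 16 hr at 37 C in agonist mode. Beta-lactamase reporter read as 460/530 nm FRET ratio after 2 hr substrate loading.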

A short description of test [9]: qHTS assay to identify small molecule agonists of the RXR signaling pathway - cell viability counter screen (AID 1159529). Note: nearly all actives have a fitted effect of over 50% in size. The conditions noted are these: RXR-alpha-bla HEK293T viability, CellTiter-Glo, 16 h; series mostly up to 76.8 µM. An outline of the steps:
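RXR-alpha-UAS-bla HEK 293T cells in medium with 2% charcoal-stripped FBS were pre-incubated 5 hr, then compound-treated 16 hr at 37 C. Viability was read by CellTiter-Glo luminescence in the same wells as the beta-lactamase assay, with tetraoctyl ammonium bromide as positive control.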

Test [10] is described as follows: qHTS assay to identify small molecule antagonists of the retinoid acid receptor (RAR) signaling pathway - cell viability counter screen (AID 1159551). Note: nearly all actives have a fitted effect of over 35% in size. The note with it: C3RL4 cells viability, ATP luminescence (CellTiter-Glo), 6 h; series mostly up to 92.4 µM. Put shortly:
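In this counter screen, the RARE-luciferase line C3RL4 was exposed for 6 h at 37 C and 5% CO2 to compounds with retinol at 1 uM final. Cellular ATP, read by luminescence, served as the viability measure.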

Test [11] is described as follows: qHTS assay to identify small molecule antagonists of the retinoic acid receptor (RAR) signaling pathway (AID 1159552; note: nearly all actives have a fitted effect of over 50% in size). The note with it: C3RL4 RARE luciferase reporter, retinol-stimulated, 6 h; series mostly up to 92.4 µM. An outline of the steps: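 Retinol signaling pathway inhibitors screened in C3RL4 RARE-luciferase reporter cells seeded overnight at 37 C, then compounds added with 1 uM (final) retinol as pathway substrate. After 6 hr at 37 C, luciferase luminescence read after 30 min at room temperature.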

Test [12] is described as follows: qHTS assay to identify small molecule agonists of the retinoic acid receptor (RAR) signaling pathway (AID 1159553). Note: potency is the fitted concentration of half-maximal effect. The conditions noted are these: C3RL4 RARE luciferase reporter, agonist, 6 h; activation: at 73.3 µM (top of the series). Put shortly: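 In this cell-based screen, 1,000 C3RL4 cells per well were cultured overnight, dosed with test chemicals in DMSO for 6 hr, and assessed for RARE luciferase luminescence.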

Test [13] in a line: qHTS assay to identify small molecule agonists of the NFkB signaling pathway - cell viability counter screen (AID 1159515; calls by dose curve; note: nearly all actives have a fitted effect of over 55% in size). The note with it: NFkB-bla ME-180 viability, CellTiter-Glo luminescence, 5 h; series mostly up to 61 µM. Put shortly:
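Tox21 library compounds were tested for cytotoxicity against NFkB-bla ME-180 cells during a 5 hr exposure at 37 C. CellTiter-Glo luminescence served as the viability read-out.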

The nature of test [14]: qHTS assay to identify small molecule antagonists of the vitamin D receptor (VDR) signaling pathway - cell viability counter screen (AID 743225). Note: nearly all actives have a fitted effect of over 50% in size. The conditions noted are these: VDR-bla HEK293T viability, CellTiter-Glo luminescence, 16 h; series mostly up to 61 µM. Put shortly:
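VDR-UAS-bla HEK 293T cells were plated and incubated 4 h at 37C, then dosed with compound plus 3 nM (final) 1-alpha,25-dihydroxyvitamin D3 for 16 h. After the 2 h beta-lactamase read, viability in the same wells was read as CellTiter-Glo luminescence after 30 min at room temperature.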

Retinoic acid receptor RXR-alpha (Homo sapiens), sequence (P19793 whole entry, looked up): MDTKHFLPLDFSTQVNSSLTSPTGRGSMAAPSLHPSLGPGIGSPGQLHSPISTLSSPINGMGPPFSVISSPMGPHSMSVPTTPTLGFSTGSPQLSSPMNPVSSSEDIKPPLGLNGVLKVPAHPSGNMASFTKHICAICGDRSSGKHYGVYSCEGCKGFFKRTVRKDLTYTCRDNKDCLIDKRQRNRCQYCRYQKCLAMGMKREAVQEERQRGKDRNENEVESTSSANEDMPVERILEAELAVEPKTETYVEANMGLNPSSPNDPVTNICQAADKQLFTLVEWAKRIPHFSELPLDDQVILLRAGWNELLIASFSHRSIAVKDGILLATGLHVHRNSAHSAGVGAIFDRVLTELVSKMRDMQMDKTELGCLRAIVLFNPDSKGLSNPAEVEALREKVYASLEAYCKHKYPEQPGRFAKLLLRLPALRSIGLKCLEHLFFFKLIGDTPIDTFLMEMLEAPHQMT

For `C=C(C)CCCC(C)CCO` (stereo not given), the Potency entry in test [1], in [2], in test [3], in test [4], in test [5] and in [6] was “inactive” throughout. The Potency entry in [7], in test [8], in test [9], in test [10], in test [11] and in test [12] was “inactive” each time.
In the case of `Nc1ccc(N=Nc2ccccc2)c(N)c1`, the Potency entry in [1], in test [13], in [5], in test [6], in test [10] and in test [11] was “inactive” each time. In test [12], the Potency is 238 nM (active).
In the case of `NC(=O)c1ccncc1`, the Potency entry in test [14], in [1], in test [2], in test [3], in test [4] and in [5] was “inactive” each time. The Potency result in test [6], in [7], in [8], in test [9], in test [10] and in test [11] was “inactive” throughout. Further, in test [12], the Potency result is “inactive”.
For the molecule `Brc1cc2ccccc2c2ccccc12`, the Potency entry in [14], in test [1], in test [13], in [6], in test [11] and in test [12] was “inactive” in each case. Besides, in [5], the Potency is 21.8 µM (active).
With `C=C1CCC2CC1C2(C)C` (stereo not given), the Potency result in test [14], in [1], in test [2], in test [3], in test [4] and in [5] was “inactive” each time. Moreover, the Potency entry in [6], in [7], in test [8], in [9], in test [10] and in [11] was “inactive” in each case. In test [12], the Potency result is “inactive”.
On to `CC(=O)c1ccc([N+](=O)[O-])cc1`, for which the Potency result in [14], in test [1], in test [13], in test [4], in test [6] and in [7] was “inactive” each time. For the same molecule, the Potency entry in test [9], in test [10], in [11] and in [12] was “inactive” each time.
On to `CCOC(C)=O`, for which the Potency entry in [1], in [2], in [3], in test [4], in test [5] and in test [6] was “inactive” in each case. In addition, the Potency result in test [7], in [8], in test [9], in [10] and in [11] was “inactive” throughout.
As to `CCCCCCCC/C=C\CCCCCCCCCCCC(=O)O`, the Potency entry in test [14], in test [1], in [2], in test [3], in test [4] and in test [5] was “inactive” in each case. Besides, the Potency result in [6], in [7], in test [8], in test [9], in [10] and in test [11] was “inactive” each time. Also, in [12], the Potency result is “inactive”.
With `OC1(c2ccccc2)CCNCC1`, the Potency result in test [14], in test [1], in [2], in test [3], in test [4] and in [5] was “inactive” throughout. Moreover, the Potency entry in test [6], in test [7], in test [8], in [9], in test [10] and in test [11] was “inactive” each time.
Regarding `C=C1C[C@@]23CC[C@H]4[C@@](C)(CCC[C@@]4(C)C(=O)O[C@@H]4O[C@H](CO)[C@@H](O)[C@H](O)[C@H]4O)[C@@H]2CC[C@]1(O[C@@H]1O[C@H](CO)[C@@H](O)[C@H](O[C@@H]2O[C@H](CO)[C@@H](O)[C@H](O)[C@H]2O)[C@H]1O[C@@H]1O[C@H](CO)[C@@H](O)[C@H](O)[C@H]1O)C3`, the Potency result in test [1], in [2], in test [3], in test [4], in test [5] and in test [6] was “inactive” throughout. The Potency entry in [7], in [8], in test [9], in test [10], in test [11] and in test [12] was “inactive” throughout.
As for `Cc1[nH]cnc1CN1CCc2c(c3ccccc3n2C)C1=O`, the Potency entry in test [1], in test [2], in [3], in test [4], in test [5] and in test [6] was “inactive” in each case. Further, the Potency result in [7], in test [8], in test [9], in test [10], in test [11] and in [12] was “inactive” throughout.
For the molecule `CCOC(=O)c1ccc(O)c(O)c1`, the Potency result in test [14], in test [1], in test [2], in test [3], in test [4] and in test [5] was “inactive” in each case. Moreover, the Potency entry in test [6], in [7], in test [8], in [9], in [10] and in [11] was “inactive” throughout. Moreover, in test [12], the Potency result is “inactive”.
Take `O=[N+]([O-])c1ccc(O/N=C/c2cc(Br)c(O)c(Br)c2)c([N+](=O)[O-])c1`: the Potency entry in [1], in test [13], in test [6] and in test [10] was “inactive” throughout. The Potency in test [5] was 6.82 µM (active).
For `CC1CC(OC(=O)C(O)c2ccccc2)CC(C)(C)N1C` (stereo not given), the Potency result in [14], in test [1], in [13], in test [5], in test [6] and in [7] was “inactive” throughout. The Potency result in [9], in test [10], in [11] and in test [12] was “inactive” throughout.
